Hit rate of the full screen: of about 300,000 compounds, about 3,300 (1.1%) were called active. Roughly 6% stayed inconclusive and do not appear here. The sample as a whole holds a higher share of actives than the screen did. Values without a mark were called inactive.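 The calls were made as follows: active = more than half of the replicate wells show a fall in the fluorescence ratio signal beyond about 16% (limit read from the data, passing the limit was not always enough); inconclusive = exactly half of the replicate wells pass the set limit; inactive = fewer than half of replicates pass the limit.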

The term inhibition denotes the change of the read-out against control, counted positive when it falls.

For this test, the system named is Ran GTPase (GTP-bound) - importin-beta complex. The experiment in a line: inhibitors of RanGTP-importin-beta interaction, primary screen, biochemical, FRET, CFP-Ran, YFP-importin-beta, homogeneous (AID 2216).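 Also: 0% = DMSO wells and 100% = Ran loaded with GDP instead of GTP.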 The conditions noted are these: cell-free CFP-Ran/YFP-importin-beta FRET ratio; hits give high values; concentration not given here.
With `O=C(COC(=O)/C=C/c1ccc(OC(F)F)cc1)NC1CCCCC1`, the inhibition was -7.27%. To `O=C(NCC1CCCO1)c1cc2c([nH]c3ccccc32)c(-c2ccc(F)cc2)n1` (centres undefined) belongs -5.32%; to `CCOC(=O)c1cccc(NS(=O)(=O)c2c(C(=O)N3CCCCCC3)c(C)n(C)c2C)c1`, -0.759%. With `CCCCN1C(=O)CCC(C(=O)O)C1c1ccc(OC)cc1` (centres undefined), the inhibition is -1.74%. The figure for `CC(=O)Nc1ccc(Nc2c3ccccc3nc3ccccc23)cc1` is 52.8% (active); for `COc1ccccc1C(=O)NC(CCSC)C(=O)N1CCN(C/C=C/c2ccccc2)CC1` (centres undefined) it is 0.266%. As for `COC(=O)C1=C(C)N(c2ccc(Br)cc2)C(=O)/C1=C\c1ccco1`, the inhibition was 5.89%.

Turning to `O=C1C(=O)N(CCN2CCOCC2)C(c2ccccn2)/C1=C(/O)c1ccc(Cl)cc1` (centres undefined), the inhibition was 20.4% (active). As for `CCCn1nc(NC(=O)C(C)C)c2cc3cc(OC)ccc3nc21`, the inhibition is 57.9% (active). As for `COc1ccc(C2=NN(C(=O)CSc3nc(=O)n4ccc(C)cc4n3)C(c3ccc(C)cc3)C2)cc1` (centres undefined), the inhibition is 3.51%.

As for `N#CCN(C(=O)COC(=O)C1CC2CCCC(C1)C2=O)c1ccccc1` (centres undefined), the inhibition is -5.07%. To `C=CCOc1cccc(C2C(C(=O)c3ccc(C)o3)=C(O)C(=O)N2c2nnc(C)s2)c1` (centres undefined) belongs -5.03%; to `COC(=O)C1=CN(C)C=C(C(=O)OC)C1c1ccc(Cl)cc1Cl`, 2.63%.

Turning to `CC(C)(C)Oc1ccccc1Nc1nc(NCCO)nc(N2CCCC2)n1`, the inhibition was -2.11%. As to `COc1ccc2oc(C(=O)N(CC(C)C)C3CCS(=O)(=O)C3)c(C)c2c1` (centres undefined), the inhibition is -2.12%. The figure for `O=C(COC(=O)c1ccccn1)NNC(=O)c1ccc([N+](=O)[O-])cc1` is 4.26%; for `COc1cccc(OC)c1C(=O)Nc1sc2c(c1C(N)=O)CCCC2` it is 3.19%; for `Cc1cc(C)c2nc3nc(C)cc(C)c3c(N)c2c1` it is 123% (active). To `CCOC(=O)c1c(NC(=S)Nc2ccccc2C)sc2c1CCC2` belongs -2.16%; to `Cc1ccccc1NC(=O)Cn1c(=O)n(CC2CCCO2)c(=O)c2ccccc21` (centres undefined), 0.402%.

As for `CCN(CC(=O)Nc1cccc(S(=O)(=O)N2CCCCC2)c1)Cc1ccccc1`, the inhibition was 16.2% (active).

As to `O=C(NNc1c2ccccc2nc2ccccc12)c1cc2ccccc2cc1O`, the inhibition was 46.1% (active). To `CC1(C)CC(=O)C=C(Nc2ccccc2)C1` belongs 11.7%.

`COc1ccccc1OCC(=O)Nc1ccccc1C(=O)NC1CC1`: the inhibition is -1.85%.

For `Cc1onc(-c2c(F)cccc2Cl)c1C(=O)N(C)CC(=O)Nc1cccc(F)c1`, the inhibition was 0.755%.

In the case of `Cn1c2ccccc2c(=O)c2c(O)cccc21`, the inhibition is 19.5% (active). For `COc1ccc(Cc2nnc(SCC(=O)N(c3ccccc3)C(C)C)n(N)c2=O)cc1`, the inhibition was -2.45%. On to `Cc1cccn2c(=O)c3cc(C(=O)NCCN4CCOCC4)c(=N)n(Cc4cccnc4)c3nc12`, for which the inhibition was 167% (active). `O=C(Nc1ccccc1N1CCCC1)c1ccc(F)c(S(=O)(=O)N2CCOCC2)c1`: the inhibition is 1.55%. To `O=C(Nc1cccc(NC(=O)c2ccccc2[N+](=O)[O-])c1)c1ccccc1Cl` belongs 1.99%.

In the case of `O=C(COc1ccccc1)Nc1cc2c3c(c1)CC(=O)N3CCC2`, the inhibition was 0.812%. To `CCCCn1c(N)c(N(CC(C)C)C(=O)c2cccc(S(=O)(=O)N3CCN(C(C)=O)CC3)c2)c(=O)[nH]c1=O` belongs 6.15%. To `COc1cc(C(=O)N(C)Cc2cccc(OC)c2OC)ccc1OCC(=O)Nc1cccc(C(F)(F)F)c1` belongs -1%; to `N#CC1=C(N)OC2=C(C(=O)CCC2)C1C1CC=CCC1` (centres undefined), -2.87%. The figure for `Cc1cc(S(=O)(=O)c2cc3ccc(O)c(C)c3oc2=O)ccc1F` is 132% (active); for `CN(C)S(=O)(=O)c1ccc(N2CCCC2)c(C(=O)Nc2ccc(Br)cc2F)c1` it is 0.866%; for `Cn1cccc1-c1nc2ccccc2n1C` it is 3.82%.

As to `OCc1ccc(-c2ccccc2)c(-c2ccccc2)c1`, the inhibition was 3.41%.

Consider `COc1ccc(C(=O)C[n+]2ccc(C)cc2)cc1`, for which the inhibition is 6.13%.

Consider `CC1CC(C)CN(S(=O)(=O)c2cccc3nonc23)C1` (centres undefined), for which the inhibition is 2.14%. Consider `O=C(NCCc1c[nH]c2ccccc12)C(=O)NCC1CCCO1` (centres undefined), for which the inhibition is 0.222%.

`O=c1c(-c2ccccc2)coc2cc(O)ccc12`: the inhibition was -0.924%. The figure for `O=C(NCCSc1ncc(-c2ccccc2)[nH]1)c1ccco1` is 3.47%; for `COC(=O)c1ccc(SCc2ccccc2)nc1` it is 1.08%.

As for `CCCNS(=O)(=O)c1ccc2c(c1)CCCN2C(C)=O`, the inhibition was 23.9% (active). The figure for `COc1cccc(C(=O)OCc2cc(=O)oc3c(C)c(C)ccc23)c1OC` is -2.35%; for `O=C(NCCCN1CCCC1=O)c1ccc(S(=O)(=O)Nc2ccccc2)cc1` it is -2.45%; for `CCOC(=O)c1cccc(NC(=O)CN2C(=O)C3CC=CCC3C2=O)c1` (centres undefined) it is 3.31%. The figure for `CC(C)(C)OC(=O)NNc1c2ccccc2nc2ccccc12` is 45.2% (active); for `COC(=O)c1cccc(NS(C)(=O)=O)c1` it is 3.63%. Consider `Cc1cccc(Nc2nc(NCCO)nc(N3CCCC3)n2)c1`, for which the inhibition is -0.666%. As for `O=C(CCCCO)c1ccc(O)c(Cl)c1`, the inhibition is -9.87%.

On to `CCC(C(=O)N1CCOCC1)n1c(C(=O)OC)cc2occc21` (centres undefined), for which the inhibition was -3.41%. To `COc1ccc(NS(=O)(=O)c2ccc(C)c(C(=O)N(C)Cc3ccc(OC)cc3OC)c2)cc1` belongs -0.0635%; to `CCCCc1ccc(NC(=S)NCCCN2CCOCC2)cc1`, 1.19%; to `CCCc1cc(=O)oc2c(C)c(O)c(CN3CCCCC3)cc12`, 58.6% (active).

In the case of `CCOc1ccccc1NC(=O)Cn1nnc(C(=O)NCc2cccs2)c1N`, the inhibition was 1.12%.

`CCOC(=O)c1ccccc1NC(=O)c1c(N)n(C)c(=O)[nH]c1=O`: the inhibition was -1.23%. To `Cc1ccc2nc(N3CCN(C(=O)c4ccco4)CC3)sc2c1` belongs -2.41%.

The values above are taken from PubChem BioAssay AID2216 (Broad Institute, 2009).
